# Measured values reported in PubChem BioAssay AID1030 (National Center for Advancing Translational Sciences (NCATS), 2008).
# Out of some 220,000 compounds screened, about 16,000 (7.3%) were called active. Entries that show only a call come without a potency. Inconclusive results (about 25%) are left out. The call rests on the fitted dose curve; in most records, active means well fitted inhibition curve with a large enough effect (not every such curve was filed as active); inconclusive means small, poorly fitted or top-dose-only effect, or another doubt; inactive means no such curve, though single readings can be large or run the other way. For the sample, actives were picked, then their nearest neighbours and some compounds at random.
# Molecular target: Aldehyde dehydrogenase 1A1 (Homo sapiens) (UniProt P00352)
# Sequence (P00352 whole entry, looked up): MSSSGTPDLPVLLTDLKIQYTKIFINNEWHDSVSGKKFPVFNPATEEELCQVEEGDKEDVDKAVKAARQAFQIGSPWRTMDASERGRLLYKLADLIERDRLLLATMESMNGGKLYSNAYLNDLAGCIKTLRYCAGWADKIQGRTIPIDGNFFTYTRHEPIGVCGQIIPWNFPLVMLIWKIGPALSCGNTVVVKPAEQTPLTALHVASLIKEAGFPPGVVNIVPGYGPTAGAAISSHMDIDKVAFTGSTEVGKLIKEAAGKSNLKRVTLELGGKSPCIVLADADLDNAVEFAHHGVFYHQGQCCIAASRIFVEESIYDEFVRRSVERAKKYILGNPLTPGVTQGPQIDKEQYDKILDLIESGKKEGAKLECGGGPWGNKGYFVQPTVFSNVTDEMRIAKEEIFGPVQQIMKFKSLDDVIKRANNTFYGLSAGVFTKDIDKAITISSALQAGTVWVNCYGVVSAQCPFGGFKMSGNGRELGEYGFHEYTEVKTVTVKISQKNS
# Experiment: qHTS Assay for Inhibitors of Aldehyde Dehydrogenase 1 (ALDH1A1)
# Settings: Purified ALDH1A1, NADH fluorescence, propionaldehyde substrate; series mostly up to 75.3 µM
# Potency means the concentration at half of the fitted maximal effect.
Compound,Potency,"activity, negative = inhibition"
Cc1ccc(C(=O)O)cc1N1C(=O)CCCC1=O,inactive,–
Cn1nc(C(F)(F)F)c2cc(C(=O)N3CCOCC3)sc21,inactive,–
COc1ccc(C(C[N+](=O)[O-])n2nc(C)cc2C)cc1 (stereo not given),10 µM (active),–
CCCCOC(=O)Cn1c(=O)n(CC(=O)OCCCC)c2cc(C)ccc21,inactive,–
COc1ccccc1NC(=O)/C=C/C(=O)O,inactive,–
CCCOc1ccccc1C1CC(=O)Nc2cc3c(cc21)OCO3 (stereo not given),inactive,–
CN(C)CCCCCN(C)Cc1cc2ccccc2o1,inactive,–
Cn1cccc1C(=O)N1CCC[C@@]2(CCN(Cc3nccs3)C2)C1,inactive,–
CC(=O)NC(CC(=O)O)c1ccc(F)cc1 (stereo not given),inactive,–
CC(C)(C)C1C/C(=C/c2ccco2)C(=O)/C(=C/c2ccco2)C1 (stereo not given),7.94 µM (active),–
COC(=O)c1ccc(CSc2nncn2N)cc1,inactive,–
COC(=O)C(C)N=Cc1ccccc1 (stereo not given),inactive,–
CCOC(=O)C1=C(CN2CCc3ccccc32)NC(=O)NC1c1ccc(Cl)cc1 (stereo not given),25.1 µM (active),–
Cc1cc2oc(=O)cc(-c3ccccc3)c2c(C)c1-c1ccc(OC(F)(F)F)cc1,inactive,–
COc1ccc(NS(=O)(=O)c2cc(NC(=O)CC(=O)c3ccc([N+](=O)[O-])cc3)ccc2C)cc1,inactive,–
CC(=O)C1=C(C)NC(C)=C(C(C)=O)C1c1cn(-c2ccccc2)nc1-c1cccs1,inactive,–
O=C(/C=C/NCc1ccc(F)cc1)c1ccccc1,inactive,–
O=C(Nc1ccc(N2CCOCC2)nc1)c1c(F)cccc1F,inactive,–
CCOC(=O)C(C)n1nc(-c2ccccc2)c2ccccc2c1=O (stereo not given),inactive,–
O=C(NNS(=O)(=O)c1ccc(Cl)cc1)C1CCN(Cc2ccccc2)CC1,22.4 µM (active),–
COc1cc(NS(=O)(=O)c2ccc(NC(=O)CN3C(=O)c4ccccc4C3=O)cc2)ncn1,inactive,–
Cc1ccc(Cl)cc1NC(=O)C1CCN(S(C)(=O)=O)CC1,inactive,–
C/C(=N\NC(=S)NC1CCCCC1)c1ccc(C)o1,12.6 µM (active),–
CN1CCN(c2nc3c(c(=O)[nH]c(=O)n3C)n2Cc2cccc3ccccc23)CC1,25.1 µM (active),–
CSc1ncccc1C(=O)OCc1ccc(Br)cc1,inactive,–

Compound,Potency,"activity, negative = inhibition"
CCC1CCCCN1CCNS(=O)(=O)c1ccc2c(c1)CCN2C(C)=O (stereo not given),inactive,–
Cn1cnnc1Sc1ccc(CN2CCN(C3CCCC3)C(CCO)C2)o1 (stereo not given),inactive,–
O=C(NCc1ccco1)C1CCCN(S(=O)(=O)c2ccccc2)C1 (stereo not given),inactive,–
Cc1cc(Cl)ccc1NNC(=O)c1snnc1C,inactive,–
O=S(=O)(c1ccccc1)c1nc(-c2ccccc2F)oc1NCc1cccnc1,inactive,–
CC1(C)C(=O)Nc2ccccc2N1C(=O)COC(=O)Cn1cnc2ccccc2c1=O,inactive,–
O=C(c1csnn1)N1CCC[C@@]2(CCN(Cc3nccs3)C2)C1,inactive,–
CCCCC(C(=O)OCC(=O)c1ccc(OC)cc1)N1C(=O)c2ccccc2C1=O (stereo not given),inactive,–
CCOc1cc(/C=N/NC(=O)c2ccc(CSc3nncn3C)cc2)ccc1OCC(=O)N1CCOCC1,inactive,–
O=[N+]([O-])c1ccc(NCCCN2CCOCC2)c(Cl)c1,inactive,–
Cc1ccc(S(=O)(=O)N(C)C)cc1NC(=O)COC(=O)c1c(C)noc1C,inactive,–
COc1ccc(CC(N)C(=O)NC2C(O)[C@H](n3cnc4c(N(C)C)ncnc43)O[C@@H]2CO)cc1 (stereo not given in full),inactive,–
N#C/C(=C1/CCCN1)c1ccccn1,inactive,–
Cc1cc(CNCc2c(C(=O)N(C)Cc3ccccc3)nc3ccccn23)nn1C,inactive,–
Cc1cc(C)c(C#N)c(SCC(=O)Nc2ccccc2)n1,inactive,–
Cc1cccc(N2C(=O)c3cccnc3C2=O)c1,inactive,–
CCCCC/C=C\C/C=C\CCCCCCCCCC(=O)NCC(=O)O,inactive,–
c1csc(-c2nnc(COc3ccc4c(c3)OCO4)o2)c1,inactive,–
Cn1cnnc1SCC(=O)NNC(=O)COc1ccc(Br)cc1,inactive,–
COc1ccc(/C=C(\C#N)C(=O)NCCCn2ccnc2)cc1,inactive,–
CN(C)N(C)C(=O)C(O)(c1ccccc1)c1ccccc1,inactive,–
COc1ccccc1C(=O)Nc1ccc(NC(=O)c2ccco2)c(C)c1,8.91 µM (active),–
CC(C)(C)c1nc(NCC2CCCO2)c2nnn(Cc3ccccc3)c2n1 (stereo not given),inactive,–
CCc1cc2c(NC3CCCC3)ncnc2s1,inactive,–
N/C(=N\OC(=O)Nc1ccc(Cl)c(Cl)c1)c1ncc(C(F)(F)F)cc1Cl,25.1 µM (active),–

Compound,Potency,"activity, negative = inhibition"
CC(=O)Oc1ccc(C)cc1N1C(=O)c2ccc(C(=O)O)cc2C1=O,inactive,–
NC(=S)N/N=C/c1ccc([N+](=O)[O-])cc1,inactive,–
NC(=O)CC[C@@H]1NC(=O)[C@H](CO)NC(=O)c2cc([N+](=O)[O-])cc(I)c2NCC[C@@H](C(N)=O)NC1=O,12.6 µM (active),–
CCOc1cc(/C=C2/C(=N)N3OC(C)=CC3=NC2=O)ccc1OC,inactive,–
COc1ccc(Cn2nnc3c(=O)[nH]c(C4CCN(C(=O)c5ccccc5Cl)CC4)nc32)cc1,14.1 µM (active),–
COC(=O)[C@@H](NC(=O)NCc1cccc(OC)c1)C(C)C,10 µM (active),–
Cc1ccc(NC(=O)CC(=O)Nc2ccc(C)cc2)cc1,inactive,–
CCOc1ccc(N2C(=O)/C(=C/c3ccc(C)o3)N(C)C2=S)cc1,7.94 µM (active),–
CN1CCN(C(=O)C2=C[C@H](c3ccc4c(c3)OCO4)C[C@H](OCc3ccc(CO)cc3)O2)CC1,inactive,–
CCOC(=O)c1c(C)[nH]c(C2=NNC(=NC(C)COC)SC2)c1C (stereo not given),10 µM (active),–
CC(C)CC(=O)NC(=S)Nc1ccc(F)cc1F,inactive,–
O=C(NCC(=O)N(CC1CCCO1)C(C(=O)NC1CCCCC1)c1ccccc1)c1ccco1 (stereo not given),inactive,–
CC(=O)Nc1ccc(NC(=S)NC(=O)c2ccc([N+](=O)[O-])c(C)c2)cc1,inactive,–
CC1(OC(=O)CCc2ccccc2)C(=O)C=C2C=C(c3ccc(C#N)cc3)N(CCc3ccccn3)C=C2C1=O (stereo not given),–,10.1% [at 13.5 µM] (inactive)
O=C(/C=C/c1ccc(OCc2c(F)cccc2Cl)cc1)N1CCOCC1,inactive,–
CCN(CC)c1ccc(/C=N/Nc2nc(C)cc(C)n2)c(O)c1,inactive,–
NC(=O)N1CCc2ccccc21,inactive,–
CCCCC(O)(CCCC)C(=O)NN(C(=O)CCl)c1ccccc1,3.98 µM (active),–
O=C(Cn1c2[n+](c3ccc(C(F)(F)F)cc31)CCCCC2)Nc1c(F)cccc1F,inactive,–
CC(C)c1cnc(NC(=O)Cc2ccccc2)s1,inactive,–
C=CCOc1c(CNn2cn[nH]c2=S)cccc1OC,inactive,–
O=[N+]([O-])c1cc(Cl)cc(/C=N/NC(=S)Nc2cc(S(=O)(=O)N3CCOCC3)ccc2Cl)c1O,0.178 µM (active),–
COc1cc(CC(=O)N/N=C/c2ccccc2)c([N+](=O)[O-])cc1OC,inactive,–
Cc1ccc(S(=O)(=O)N(CC(=O)NCCSC2CCCCC2)c2ccccc2F)cc1,inactive,–
CCOC(=O)N1CCN(CC(=O)c2c(C)[nH]c3ccccc23)CC1,11.2 µM (active),–

Compound,Potency,"activity, negative = inhibition"
C=CCNC(=O)/C(=C\c1cccc([N+](=O)[O-])c1)NC(=O)c1ccccc1,inactive,–
Cc1nnc(SCC(=O)N2CCOCC2)[nH]c1=O,inactive,–
CCNC(=O)N1c2ccccc2Sc2ccccc21,inactive,–
Cc1ccnc2nc(C(=O)OCC(=O)N(CC(C)C)CC(C)C)nn12,inactive,–
CCOC(=O)c1ccc(Nc2cc(C)nc3nc(C)nn23)cc1,inactive,–
O=C(c1ccco1)N1CCC[C@@]2(CCN(Cc3nccs3)C2)C1,25.1 µM (active),–
Cn1cc(CN2CCCCC2c2ccccn2)c(-c2ccc3c(c2)OCCO3)n1 (stereo not given),inactive,–
CCC(=O)Nc1sc(C(=O)Nc2ccccc2)c(C)c1C(=O)OC,inactive,–
CC(Oc1ccc(Br)cc1Br)C(=O)NC1CCCC1 (stereo not given),inactive,–
Cc1ccc(N2C(=O)SC(N(CC(=O)O)c3ccc(C)cc3)C2=O)cc1 (stereo not given),inactive,–
CCN1CCN(C(=O)CN(C)S(=O)(=O)c2ccc3ccccc3c2)CC1,inactive,–
O=C(CCc1nnc(CCCCc2ccccc2)o1)NC(c1cccnc1)C(F)(F)F (stereo not given),inactive,–
O=[N+]([O-])c1ccc(Sc2n[nH]c(-c3ccco3)n2)nc1,inactive,–
Cc1ccc(NC(=O)c2oc3ccccc3c2C)c([N+](=O)[O-])c1,inactive,–
CC(=C1C(=O)c2ccccc2C1=O)N1CCN(c2ccccn2)CC1,12.6 µM (active),–
O=C1Nc2ccc(Br)cc2/C1=N/N=C/C1=C(N2CCOCC2)C(=C\c2ccccc2)/CC1,8.91 µM (active),–
Cn1c(N)c(C(=O)COC(=O)/C=C/c2ccc(OC(F)F)cc2)c(=O)n(C)c1=O,inactive,–
Cc1nc2cnc(Nc3ccccc3)nc2n(C[C@H]2CCCO2)c1=O,inactive,–
CC(C)C(c1nnnn1Cc1ccccc1)N1CCC(C(N)=O)CC1 (stereo not given),inactive,–
COc1cccc(N2C(=O)C3CCCN3C2c2ccc(F)cc2)c1 (stereo not given),inactive,–
CNc1ccc([N+](=O)[O-])cc1C(=O)O,inactive,–
C/C(=N/NC(=O)CCc1ccccc1)c1ccco1,inactive,–
CCc1ccc(N2CC(O)=C(c3nc4ccccc4c(=O)[nH]3)C2=N)cc1,inactive,–
N#Cc1ccc(OCc2nnc(-c3ccc([N+](=O)[O-])cc3)o2)cc1,inactive,–
CCOc1ccc(Cn2nnc(C(=O)NCc3ccccc3)c2N)cc1,inactive,–
